From PubChem
The entries come from a sample that favours hits as a whole.
Pf apPOL inh = Pf-apPOL DNA polymerase inhibition; Recombinant Pf-apPOL, molecular beacon fluorescence, 1.5 h; inhibition, % at 10 µM; hit rate 0.25% among 210,000
mHTT-CaM PPI inh = disrupts binding of mutant huntingtin to calmodulin. AlphaScreen His-mHTT/GST-CaM binding, luminescence. inhibition, % at 15 µM. hit rate 3.6% among 190,000
Target sequence (P42858 whole entry, looked up, change not shown): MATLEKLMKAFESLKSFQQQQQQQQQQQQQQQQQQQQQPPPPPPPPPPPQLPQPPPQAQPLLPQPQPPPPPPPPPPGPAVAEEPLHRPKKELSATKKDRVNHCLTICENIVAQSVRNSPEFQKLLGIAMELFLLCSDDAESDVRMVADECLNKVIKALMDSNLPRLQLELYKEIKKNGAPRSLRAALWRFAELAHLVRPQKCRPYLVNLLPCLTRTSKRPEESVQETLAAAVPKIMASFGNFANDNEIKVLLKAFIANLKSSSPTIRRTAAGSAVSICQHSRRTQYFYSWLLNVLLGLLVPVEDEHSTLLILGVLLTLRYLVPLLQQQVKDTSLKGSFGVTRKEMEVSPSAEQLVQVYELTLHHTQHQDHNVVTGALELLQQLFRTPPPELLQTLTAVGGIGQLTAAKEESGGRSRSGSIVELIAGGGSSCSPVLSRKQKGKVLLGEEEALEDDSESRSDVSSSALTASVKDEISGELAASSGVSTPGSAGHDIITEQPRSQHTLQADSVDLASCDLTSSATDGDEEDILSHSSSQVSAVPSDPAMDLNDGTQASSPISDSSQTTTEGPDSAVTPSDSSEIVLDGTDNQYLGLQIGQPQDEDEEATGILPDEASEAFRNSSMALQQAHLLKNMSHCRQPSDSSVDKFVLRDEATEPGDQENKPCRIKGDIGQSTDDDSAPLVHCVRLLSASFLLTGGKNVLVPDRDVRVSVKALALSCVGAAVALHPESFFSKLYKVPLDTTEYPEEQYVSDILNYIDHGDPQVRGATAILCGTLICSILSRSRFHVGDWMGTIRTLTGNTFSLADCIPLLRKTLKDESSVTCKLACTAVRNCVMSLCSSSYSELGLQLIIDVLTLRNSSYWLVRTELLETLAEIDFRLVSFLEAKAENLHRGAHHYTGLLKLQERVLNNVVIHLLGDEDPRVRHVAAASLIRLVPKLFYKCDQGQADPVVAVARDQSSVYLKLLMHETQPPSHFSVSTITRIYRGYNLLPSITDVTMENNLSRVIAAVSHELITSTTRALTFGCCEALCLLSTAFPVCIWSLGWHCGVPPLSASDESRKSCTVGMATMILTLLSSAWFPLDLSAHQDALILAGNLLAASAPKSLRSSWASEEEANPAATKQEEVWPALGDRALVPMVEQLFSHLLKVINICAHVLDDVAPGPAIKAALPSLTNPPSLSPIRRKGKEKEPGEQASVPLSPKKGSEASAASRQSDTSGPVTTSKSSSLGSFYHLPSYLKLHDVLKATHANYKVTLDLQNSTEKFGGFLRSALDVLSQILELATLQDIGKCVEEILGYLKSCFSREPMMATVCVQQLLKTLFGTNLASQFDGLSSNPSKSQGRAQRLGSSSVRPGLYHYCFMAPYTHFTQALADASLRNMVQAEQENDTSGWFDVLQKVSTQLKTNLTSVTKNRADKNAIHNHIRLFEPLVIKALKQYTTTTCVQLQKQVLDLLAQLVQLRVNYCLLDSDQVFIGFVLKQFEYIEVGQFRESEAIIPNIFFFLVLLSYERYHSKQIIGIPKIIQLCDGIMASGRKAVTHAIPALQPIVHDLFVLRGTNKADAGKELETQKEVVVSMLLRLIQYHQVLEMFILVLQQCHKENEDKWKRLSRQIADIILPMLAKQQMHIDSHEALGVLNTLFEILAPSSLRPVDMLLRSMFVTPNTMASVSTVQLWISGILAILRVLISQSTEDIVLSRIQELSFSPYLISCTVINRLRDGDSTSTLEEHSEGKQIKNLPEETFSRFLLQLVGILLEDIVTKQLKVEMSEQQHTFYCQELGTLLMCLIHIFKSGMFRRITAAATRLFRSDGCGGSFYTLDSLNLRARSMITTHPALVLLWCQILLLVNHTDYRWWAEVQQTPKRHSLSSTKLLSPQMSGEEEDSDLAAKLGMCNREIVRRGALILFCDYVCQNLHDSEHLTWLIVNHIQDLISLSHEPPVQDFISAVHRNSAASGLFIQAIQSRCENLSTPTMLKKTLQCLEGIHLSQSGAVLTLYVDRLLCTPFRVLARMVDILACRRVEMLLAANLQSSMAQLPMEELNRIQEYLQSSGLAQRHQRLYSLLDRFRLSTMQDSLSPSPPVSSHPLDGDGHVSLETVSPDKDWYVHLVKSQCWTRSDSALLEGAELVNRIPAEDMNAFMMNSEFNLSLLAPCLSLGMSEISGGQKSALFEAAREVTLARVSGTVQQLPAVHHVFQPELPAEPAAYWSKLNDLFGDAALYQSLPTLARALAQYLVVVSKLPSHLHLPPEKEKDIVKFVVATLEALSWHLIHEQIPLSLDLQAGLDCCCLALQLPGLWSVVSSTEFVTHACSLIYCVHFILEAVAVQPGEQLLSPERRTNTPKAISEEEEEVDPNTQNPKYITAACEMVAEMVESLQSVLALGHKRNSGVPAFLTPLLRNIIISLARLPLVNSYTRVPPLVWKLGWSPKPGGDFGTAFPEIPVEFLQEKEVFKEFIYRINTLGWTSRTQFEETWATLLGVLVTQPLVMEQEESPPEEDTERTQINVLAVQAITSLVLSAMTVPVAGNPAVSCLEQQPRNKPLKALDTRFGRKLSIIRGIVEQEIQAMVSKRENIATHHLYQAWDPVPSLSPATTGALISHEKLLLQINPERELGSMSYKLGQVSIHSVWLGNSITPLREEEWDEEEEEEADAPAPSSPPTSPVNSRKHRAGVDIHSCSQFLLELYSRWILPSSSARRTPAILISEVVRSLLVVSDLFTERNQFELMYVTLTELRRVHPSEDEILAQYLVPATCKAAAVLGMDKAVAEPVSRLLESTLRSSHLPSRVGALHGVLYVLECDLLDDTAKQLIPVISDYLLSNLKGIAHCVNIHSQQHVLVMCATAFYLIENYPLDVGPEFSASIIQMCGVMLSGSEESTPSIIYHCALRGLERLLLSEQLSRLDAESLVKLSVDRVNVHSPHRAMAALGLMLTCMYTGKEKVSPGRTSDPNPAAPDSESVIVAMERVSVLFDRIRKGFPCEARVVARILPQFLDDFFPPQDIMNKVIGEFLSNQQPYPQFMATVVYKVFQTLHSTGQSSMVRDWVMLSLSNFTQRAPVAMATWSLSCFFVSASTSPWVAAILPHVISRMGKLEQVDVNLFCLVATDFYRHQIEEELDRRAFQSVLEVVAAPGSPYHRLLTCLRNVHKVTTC
A number is an active result; i = inactive; nt = no result given; ! = not confirmed by another sample. Rule as the data show it: active = inhibition above about 50%; inactive = the rest.

SMILES	Pf apPOL inh	mHTT-CaM PPI inh
CCN1c2ccccc2C(=O)NC12CCN(C(=O)NCCc1ccccc1)CC2	i	i
Cc1cccc(NC(c2cccnc2)c2ccc3ccc(C)nc3c2O)n1 (centres undefined)	i	90
COc1ccc(Cl)cc1C(=O)N1CCC2(CC1)NC(=O)N(CCc1ccccc1)C2=O	i	i
Cc1ccc(N2CC(C(=O)NCCn3nc(-n4ccnc4C)ccc3=O)CC2=O)cc1C (centres undefined)	i	i
O=C(Cn1nnc(-c2ccccc2)n1)Nc1cccc([N+](=O)[O-])c1	i	i
CC1=NN(c2nc(-c3ccccc3O)cs2)C(=O)C1	i	98
CC(C)CNC(=O)N1CCCN(C2CCN(Cc3ccccc3)C2=O)CC1 (centres undefined)	i	i
CC1CCC(N2CC(=O)N(C3CC3)C(c3ccc(F)cc3)C2=O)CC1 (centres undefined)	i	i
CCN(CCCNC(=O)CC(C(=O)N1CCc2ccccc21)n1ccnc1)c1cccc(C)c1 (centres undefined)	i	74.0
CCOC1=NN(c2ccc([N+](=O)[O-])cc2)C(=O)/C1=C/c1ccc(Cl)cc1	i	i
COc1ccccc1N1CCN(C(=O)C2CC2)CC1	i	i
O=C(NC(=S)Nc1n[nH]c(C2CC2)c1N=Nc1ccc(Cl)cc1)c1ccccc1	i	nt
COc1ccc(-n2c(SCC(=O)NC3CCCCC3)nc3n[nH]c(C)c3c2=N)cc1	i	79.0
CSC1=NSC2=NC(=O)/C(=C\c3ccccc3)C(=N)N12	i	i
CN(C)c1cccc(OCc2noc(-c3ccccc3Cl)n2)c1	i	67.5
COc1cc(CN2CCN(c3cccc(C)c3C)CC2)cc(Br)c1O	i	55
CCN(CC)c1ccc(CNc2ccc3c(c2)ncn3CC)cc1	i	94
Cc1ccccc1CC(=O)Nc1nc2c(s1)CN(S(=O)(=O)c1ccccc1)CC2	i	i
CC(C)NC(=O)c1ccc(OCC2CCCN2C(=O)c2ccc(N(C)C)cc2)cc1 (centres undefined)	i	i
COc1sc(S(C)(=O)=O)cc1S(C)(=O)=O	nt	i
COc1ccc(C)cc1S(=O)(=O)n1nnc2cc(Cl)ccc21	i	100.0
CC1(C)C(C=C(Cl)Cl)C1C(=O)Nc1sc2c(c1C#N)CCC2 (centres undefined)	i	i
O=C(CCc1ccc2[nH]ccc2c1)NCc1ccc(Cl)cc1	i	i
O=C(Cn1cc(-c2ccccc2)oc1=O)NC1CCCCC1	i	i
COc1cc(C2Oc3ccc(Cl)cc3C3CC(c4ccco4)=NN32)cc(OC)c1OC (centres undefined)	i	63.0
SMILES	Pf apPOL inh	mHTT-CaM PPI inh
COc1ccccc1NC(=O)CN(c1ccc(C)cc1C)S(C)(=O)=O	i	i
COc1ccc(-c2cn3c(n2)N(C(=O)Cc2cccs2)CCC3)cc1	i	i
O=C(c1cccc(F)c1)N1CCCC1c1ccccc1Cl (centres undefined)	i	i
COc1cc2c(cc1OC)/C(=C/c1cc(OC)c(OC)c(OC)c1)C(=O)N2	nt	i
Cc1ccc2c(c1)NC1(CCN(C(=O)CSCc3ccc(F)cc3)CC1)c1cccn1-2	i	100
Clc1ccccc1C=Nc1c(-c2ccco2)nc2ccccn12	i	79.0
CCC(=O)Nc1cccnc1-c1ccc(C(=O)Nc2ccccc2OC)cc1	i	i
CCOc1cc(/C=C(\C#N)c2nc3ccccc3[nH]2)cc(I)c1O	i	88
O=C(CN1CCOCC1)N1CCC(c2nc(-c3ccccc3)no2)C1 (centres undefined)	i	i
COc1ccccc1CN1CCC(C(=O)N2CCc3ccccc3C2)CC1	i	i
Cc1ccccc1NC(=O)c1c(C)nc(SCC(N)=O)c(C#N)c1-c1ccc(Cl)cc1	i	i
O=C1NC(c2ccc3c(c2)OCO3)Nc2sc3c(c21)CCCC3 (centres undefined)	i	i
CCn1ccc2c(cc(C(=O)Nc3ccc(Br)cc3C)n2C)c1=O	i	i
c1cnc(-c2n[nH]c(C3CCCN(CC4CCCCC4)C3)n2)cn1 (centres undefined)	i	54
O=C(C[C@H]1C(=O)N(c2ccccc2)C[C@@H]1Cc1ccccc1)Nc1ccc(Br)cc1	i	i
Cc1cccc(S(=O)(=O)N2CCCC(C)(C(=O)NCc3ccc(F)cc3)C2)c1 (centres undefined)	i	i
COc1cccc(-c2cc(C3CCN(C(=O)NCc4ccc(F)cc4)CC3)[nH]n2)c1	i	i
O=C(CSc1nnc(-c2ccco2)o1)Nc1cccc([N+](=O)[O-])c1	i	i
CCOc1ccc(N2C=C(C#N)S(=O)(=O)c3ccc(F)cc32)cc1	i	i
O=C(CC(C(=O)N1CCc2ccccc21)n1ccnc1)NCCC1=CCCCC1 (centres undefined)	i	i
Cc1ccc(NC(=O)Cc2ccccc2)c(C)c1	i	i
COc1ccccc1NC1=CC(=NS(=O)(=O)c2ccc(Cl)cc2)c2ccccc2C1=O	i	94.0
Cc1ccc(-c2csc(Nc3ccc(C(=O)O)cc3)n2)cc1C	i	i
COc1cc(O)c(C(CC(=O)N2CCN(c3ccccc3)CC2)c2ccc(N(C)C)cc2)c(OC)c1 (centres undefined)	i	73.7
COc1cccc(C=Nc2ccc(Br)cc2C(=O)O)c1O	i	i
SMILES	Pf apPOL inh	mHTT-CaM PPI inh
NS(=O)(=O)c1ccc(CCNC2CC(=O)N(c3ccc(Cl)c(Cl)c3)C2=O)cc1 (centres undefined)	i	i
COc1ccc(/C=C2\CCCC(C(=O)C(F)(F)F)=C2O)cc1	i	55.0
CCNC(=O)C1Cc2ccc(OC)cc2N2CCN(Cc3ccc(F)cc3)CC12 (centres undefined)	i	i
COc1cccc(-c2noc(C3CCCN3C(=O)Nc3ccc(F)c(Cl)c3)n2)c1 (centres undefined)	i	58
O=C1OC(c2ccc([N+](=O)[O-])cc2Cl)=N/C1=C\C=C\c1ccccc1	i	i
Cc1noc(-c2nn(C)c3c2CN(S(=O)(=O)c2ccc(Cl)cc2)CC3)n1	i	i
CC(c1ccccc1)N1CC(CO)(CO)C1 (centres undefined)	i	i
O=C(Nc1ccc2c(c1)OCO2)C1CCN(c2cc(N3CCCCC3)ncn2)CC1	i	56
CS(=O)(=O)Nc1cccc(NC(=O)Cc2csc(NC(=O)c3cnccn3)n2)c1	i	97
COc1cc(/C=C2\NC(=O)NC2=O)ccc1OCc1ccccc1F	i	i
Cc1ccc(C)c(N2CCN(C(=O)c3cc(C)n4nccc4n3)CC2)c1	i	i
Nc1ccc(Nc2ccccc2)c(Cl)c1	i	i
Cc1ccc(C(=O)N2CCN(c3nc(CN4CCOCC4)cs3)CC2)cc1F	i	i
CC1CCC2(CC1)N=C(c1ccccc1)C(=O)N2CC(=O)Nc1cccc(Cl)c1 (centres undefined)	i	70.0
COc1ccccc1[C@@H]1C(c2cccc(C)c2)=NN(c2ccc(Br)cc2)[C@H]1C(=O)N1CCOC1=O	i	i
Cc1ccc(NC2=C(N3CCCCC3)C(=O)c3ccccc3C2=O)cc1	i	68
Cc1ccccc1-c1ccc2oc(C3CCCN3S(C)(=O)=O)nc2c1 (centres undefined)	i	90
N#Cc1ccc(CNC(=S)Nc2ccc(Cl)c(Cl)c2)cc1	61	nt
O=C1/C(=C\c2ccc(O)cc2)C(N2CCOCC2)=NN1c1ccc([N+](=O)[O-])cc1	i	84.0
Cc1cc(C)n(CCNC(=O)Nc2ccccc2C)n1	i	i
O=C(Nc1c(Cl)cccc1Cl)C1(c2ccccc2)CCOCC1	86	i
CCOc1ccc(NCC(O)Cn2c3ccccc3n3c(=O)cc(C)c(C#N)c23)cc1 (centres undefined)	i	i
O=C(CSc1cccc2cccnc12)Nc1nc2ccccc2s1	i	i
